Compound activity: PubChem BioAssay, National Center for Advancing Translational Sciences (NCATS)
Tau fluor cs – counter-screen for tau fibril formation inhibitors. tau K18 P301L Alexa594 fluorescence, heparin fibrillization. Potency, µM (series often up to 57.7 µM). 280,000 tested, 0.93% active. AID 1463; note: nearly all actives have a fitted effect of over 55% in size
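Human tau K18 P301L (15 uM unlabeled, 0.24 uM Alexa 594-labeled) in 100 mM sodium acetate pH 7 with 20 uM heparin, 6 hr at 37 C. ThT 30 uM added, 1 hr ambient; Alexa 594 FP and total fluorescence read at 555/632 nm.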
Coupling enz – inhibits coupling enzyme system, counter-screen for aldolase hits | coupling enzyme system counterscreen, AmpLite Red fluorescence | activity change, negative = inhibition, % at 58.2 µM, hits read low | 290,000 tested, 0.67% active | AID 2472; in the data active = activity change below about -30%
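Compounds tested against the coupling enzymes alone at 57.5 uM final; readout was AmpLite Red fluorescence (525/598 nm) after 20 min at RT.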
Tau FP inhib – inhibitors of human tau fibril formation | Potency, µM (highest dose often 57.7 µM), usual class: inhibitors | P10636 | AID 1468 | K18 P301L tau heparin fibrillization, Alexa594 FP, 6 h | 280,000 tested, 0.39% active; note: nearly all actives have a fitted effect of over 55% in size
Target sequence (P10636 561-689 P618L limits assumed): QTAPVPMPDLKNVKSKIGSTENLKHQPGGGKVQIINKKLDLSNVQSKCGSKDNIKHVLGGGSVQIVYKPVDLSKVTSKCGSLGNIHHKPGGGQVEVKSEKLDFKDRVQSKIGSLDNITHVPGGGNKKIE
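Human K18 P301L fragment (15 uM unlabeled plus 0.24 uM Alexa 594-labeled) in 100 mM sodium acetate pH 7 with compound, aggregation induced by 20 uM heparin for 6 hr at 37 C. ThT (30 uM) added for 1 hr, then Alexa 594 FP read.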
G9a inh – blocks human histone lysine methyltransferase G9a; Q96KQ7; G9a H3K9 monomethylation, AlphaScreen, 2 h; Potency, µM (titrated, usually from 102 µM), usual class: inhibitors; 350,000 tested, 8.8% active; AID 504332; note: nearly all actives have a fitted effect of over 75% in size
Target sequence (Q96KQ7 913-1193 limits assumed): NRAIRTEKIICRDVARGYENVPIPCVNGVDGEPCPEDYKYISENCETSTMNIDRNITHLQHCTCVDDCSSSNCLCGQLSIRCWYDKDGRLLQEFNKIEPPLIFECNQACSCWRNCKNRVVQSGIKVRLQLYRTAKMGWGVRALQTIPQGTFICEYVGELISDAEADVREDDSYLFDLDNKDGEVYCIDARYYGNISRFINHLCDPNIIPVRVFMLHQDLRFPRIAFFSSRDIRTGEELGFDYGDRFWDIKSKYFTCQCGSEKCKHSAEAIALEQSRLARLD
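Quantitative HTS format: methyltransferase activity on a biotin-tagged H3K9 peptide is measured by AlphaScreen, using a rabbit anti-monomethyl-H3K9 antibody with streptavidin donor and anti-IgG acceptor beads. Final levels are 20 nM enzyme, 500 nM peptide, 20 uM SAM; 2 h RT.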
Tau ThT inhib – tau fibrillization inhibition (ThT binding); recombinant tau K18 P301L (four-repeat tau fragment), heparin-induced fibrillization, ThT fluorescence; AID 1460; Potency, µM (doses to about 57.4 µM), usual class: inhibitors; 270,000 tested, 2.1% active; note: nearly all actives have a fitted effect of over 55% in size
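Heparin-induced fibrillization of the P301L-mutant K18 repeat-domain fragment of human tau was followed by ThT binding in quantitative high-throughput format.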
Sfp PPTase inh – inhibitors of Bacillus subtilis Sfp phosphopantetheinyl transferase. Biochemical Sfp PPTase activity, qHTS. AID 1490. 310,000 tested, 3.5% active. Q9F4F7. Potency, µM, hits mostly inhibitors;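 note: the enzyme is Sfp with the accession as filed and its product quenches rhodamine fluorescence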
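Fluorescence-quenching assay: 15 nM Sfp-PPTase preincubated 15 min at room temperature with compound, then 5 uM rhodamine-CoA and 12.5 uM BHQ-2-labelled YbbR peptide added. Fluorescence (ex 525/em 598 nm) read at start and after 30 min; difference gives rate.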
A number is an active result; - = inactive; ? = inconclusive; . = not tested or not shown; [ ] = dose if it differs, or a comment. The list is not random: actives were taken first. Their share in the collection is about 11%. Unless noted, calls come from the whole dose curve; as a rule, active = well fitted curve in the direction sought with a large enough effect; inconclusive = small, poorly fitted or top-dose-only effect, or another doubt; inactive = no such curve, though single readings can be large; an effect the other way counts as inactive or inconclusive.

SMILES	Tau fluor cs	Coupling enz	Tau FP inhib	G9a inh	Tau ThT inhib	Sfp PPTase inh
CCOc1ccccc1NC(=O)c1sc2nc(-c3ccc(OC)cc3)ccc2c1N	3.5µM[quencher]	.	-	-	?	.
Cn1ccc(O)c(C#N)c1=O	-	-	-	-	-	-
c1ccc(N2CCN(Cc3ccsc3)CC2)nc1	-	-	-	14µM	-	-
COC(=O)c1sc(N2C(=O)c3oc4ccccc4c(=O)c3C2c2ccc(O)cc2)nc1C (centres undefined)	-	.	-	-	-	.
Cc1ccc(-n2ncc(C(=O)N3CCN(c4cc(Cl)ccc4C)CC3)c2C2CCN(C(=O)OC(C)(C)C)CC2)cc1	-	.	-	-	-	.
CC(C)N1CCc2c(sc(NC(=O)c3cc(-c4cccs4)nc4ccccc34)c2C(N)=O)C1	?	-	-	11µM	?	?
C[n+]1ccccc1/C=C1\Sc2ccccc2N1CCO	.	-	.	50.1µM	.	-
COc1ccc(N2CCN(CC(=O)NC(=O)NC(C)(C)C)CC2)cc1	-	-	-	79µM	-	-
CCC(=O)OCCNc1cc(SCCC(=O)OC)c2nonc2c1[N+](=O)[O-]	?	-	?	13µM	7.9µM	-
O=C(Cn1cc(S(=O)(=O)c2ccc(F)cc2)c(=O)c2cc3c(cc21)OCO3)Nc1ccccc1	-	.	-	-	?	.
CCOc1ccccc1NC(=O)C(NS(=O)(=O)c1cccc2nsnc12)c1ccccc1 (centres undefined)	-	.	-	-	-	.
CCCCCCC(=O)Nc1nc(C)c(-c2csc(Nc3ccccc3OC)n2)s1	14.1µM[quencher]	-	-	-	?	?
Cc1cccc(S(=O)(=O)c2c(N)n(/N=C/c3ccco3)c3nc4ccccc4nc23)c1	?	-	-	-	?	-
N#CC1=C(S)N(c2ccccc2)C(c2ccc(-c3cccc(Cl)c3)o2)NC1=O (centres undefined)	-	-	?	?	22µM	28µM
CCn1c(=O)n(-c2ccc3c(c2)OCO3)c2nc(-c3ccc(C(C)C)cc3)nc(C(N)=O)c21	-	.	?	-	-	.
CCc1nnc(NC(=O)/C=C/c2ccco2)s1	-	-	-	50µM	-	-
CC(C)(C)c1ccc(OCCSc2nc(-c3cccs3)nc3cc(=O)[nH]n23)cc1	-	.	-	-	-	.
CNc1nc(-c2ccccc2)[n+](-c2ccc(C)cc2)s1	-	-	-	1.41µM	-	3.16µM
CN1CCN(S(=O)(=O)c2cccc(C#N)c2)C(c2ccccc2)C1 (centres undefined)	.	.	.	56.2µM	.	.
CCOc1ccc(N2C(=O)/C(=C/c3ccco3)N(C)C2=S)cc1	-	-	-	10µM	?	40µM
Cc1ccc(-c2cc(-c3coc4ccccc4c3=O)c3c(n2)-c2ccccc2OC3)cc1	-	.	?	-	-	.
C/C(=N\Nc1ncnc2sc(C)c(C)c12)c1ccccn1	.	-	.	25µM	.	-
O=C(NC(=S)Nc1cccc2cccnc12)c1cccs1	-[2.34 µM]	-	-[2.34 µM]	-	-	-
Cc1ccc(S(=O)(=O)CC(=O)Nc2nc3c(C)cccc3s2)cc1	-	.	?	-	-	.
COc1ccccc1-c1noc(-c2ccc(N3CCC(C)CC3)c([N+](=O)[O-])c2)n1	-	.	-	-	-	.
SMILES	Tau fluor cs	Coupling enz	Tau FP inhib	G9a inh	Tau ThT inhib	Sfp PPTase inh
CSc1cnn(-c2ccccc2)c(=O)c1SC	-	-	-	-	-	79µM
COCCN(CCOC)C(=O)c1cc2c(=O)n3ccccc3nc2n1C	-	.	-	?	-	.
COCCOC(=O)c1c(NC(=O)CSc2cccc[n+]2[O-])sc(C(N)=O)c1C	-	-	-	2.5µM	-	-
Cc1nonc1CN(C)C(=O)CC1C(=O)NCCN1Cc1ccccc1C(F)(F)F (centres undefined)	-	-	-	-	-	-
CCCCCC(=O)Nc1cc(S(=O)(=O)N2CCOCC2)ccc1N1CCCCC1	.	.	.	50µM	.	.
O=C(NC(=S)Nc1ccc(N2CCCCC2)cc1)c1ccc2c(c1)OCCO2	?	-	-	?	?	-
Cc1nn(-c2cc(N3CCCCCC3)ccc2[N+](=O)[O-])c(=O)c2ccccc12	-	-	-	-	?	-
COc1ccc(CCNc2ccc(C(CC(N)=O)NC(=O)c3cc(OC)ccc3OC)cc2[N+](=O)[O-])cc1 (centres undefined)	.	-	.	45µM	.	-
Cc1ccc(N=C2c3ccccc3C(=O)C2[N+](=O)[O-])cc1C (centres undefined)	-	-	-	39.8µM	-	-
CCOC(=O)c1c(NC(=O)C(Sc2ccccc2)c2ccccc2)sc(C(N)=O)c1C (centres undefined)	-	-	?	7.9µM	?	-
O=C(NNC1=NCCC1)c1cccc(Br)c1	-	-	-	-[2.33 µM]	-	-
Cc1nc2ccc(C(=O)O)cc2nc1C	-	-	-	-	-	-
COc1cccc(-c2cn3nc4c(nc3n2)CCCC4)c1	-	-	?	-	14.1µM	79.4µM
COc1cccc(/C=C2\C(=O)N(c3cccc(C)c3)C(=O)c3ccccc32)c1	-	-	-	18µM	-	-
CC(C)=NNc1nc(-c2ccccc2)cs1	-	-	-	?	-	79.4µM
COc1cc2ccccc2cc1C(=O)Nc1nnc(-c2ccncc2)o1	.	-	.	.	.	-
CCN(C(=O)c1nn(-c2ccc(C)cc2)c(=O)c2c1c1ccccc1n2C)c1ccc(F)cc1	-	.	-	1.3µM	-	.
COC(=O)c1c(N)n(-c2ccc(OC)c(Cl)c2)c2nc3ccccc3nc12	-	.	-	-	-	.
CC1=C(C(=O)Nc2cccnc2)C(c2cccc(Br)c2)n2nc(SCc3ccccc3)nc2N1 (centres undefined)	-	.	-	-	-	.
CC(=O)NCc1ccc(S(=O)(=O)N2CCN(c3ccccn3)CC2)cc1	.	-	.	?	.	-
CCOc1ccc(N(CC(=O)O)S(=O)(=O)c2cccnc2)cc1	-	-	-	79µM	-	-
COc1cc(/C=C2\CCc3c2nc2ccccc2c3C(=O)O)cc(OC)c1OC	-	-	-	14µM	?	?
CCc1ccc(OCC(O)CN2CCN(c3ccc(OC)cc3)CC2)cc1 (centres undefined)	.	-	.	10µM	.	-
O=C1C(Cl)=C(Nc2ccccc2O)C(=O)N1CCc1ccccc1	?	-	?	3.2µM	10µM	11µM
CCc1ccc(C2c3c(oc4ccc(F)cc4c3=O)C(=O)N2c2nc(C)c(C(=O)OC)s2)cc1 (centres undefined)	-	.	-	-	-	.
SMILES	Tau fluor cs	Coupling enz	Tau FP inhib	G9a inh	Tau ThT inhib	Sfp PPTase inh
O=C(O)/C(=C/c1ccco1)NC(=O)c1ccc(Br)o1	.	-	.	44.7µM	.	-
O=S(=O)(NCC(c1ccco1)N1CCc2ccccc2C1)c1ccc(F)cc1 (centres undefined)	.	.	.	-	.	.
COC(=O)C1=C2SC(C)C(=O)N2C(N)=C(C#N)C1c1ccc(OC)c(OC)c1 (centres undefined)	-	-	-	?	?	35µM
CC1(C)CC(=O)N(c2ccc(C#N)cc2)C(=O)C1	.	-	.	.	.	-
O=C1c2ccccc2C(=O)C1(c1ccccc1)N1CCN(c2cccc(C(F)(F)F)c2)CC1	-	.	?	10µM	-	.
CC1CCN(S(=O)(=O)c2ccc(NC(=O)Cc3ccc(S(=O)(=O)N4CCOCC4)s3)cc2)CC1	.	.	.	-[0.501 µM]	.	.
Cn1c(=O)c2c(SCc3cccnc3)nc(CC(C)(C)C)nc2n(C)c1=O	-	-	-	-	?	56µM
